The results in this text go back to PubChem BioAssay (EPA / NIEHS).

“And” between values parts separate entries of the source, which are not always exact repeats. Equal values may be shown once. Where a structure was tested more than once in an assay, its records may differ in their call. The source made the active and inactive calls. How the source made its calls: active means hit-call score of the fitted dose curve at least 0.9, where 1 is the maximum; inactive means score below 0.9.

Read-out in test [1]: Monocyte Chemoattractant Protein-1 (MCP1), CCL2 (gene 6347)
The experiment in a line: BSK_SAg_MCP1: BioMAP Diversity Plus: SAg Assay for Monocyte Chemoattractant Protein-1 (MCP1) Biomarker Activity (AID 2283090). The following applies: primary human HUVEC with PBMC; actives raise or lower the signal. In a few lines:
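MCP-1 levels in the endothelial–PBMC SAg co-culture were quantified by ELISA at 24 h post-dosing; both increases and decreases versus DMSO scored. Cytotoxicity monitored by SRB total protein in parallel cultures.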

Read-out in test [2]: E-selectin (Homo sapiens) (UniProt P16581)
Description: BSK_SAg_Eselectin: BioMAP Diversity Plus: SAg Assay for Eselectin Biomarker Activity (AID 2283091). The note with it: primary human HUVEC with PBMC; actives raise or lower the signal. In a few lines: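 Human umbilical vein endothelial cells co-cultured with peripheral blood mononuclear cells, SAg system. E-selectin is measured by ELISA 24 h after dosing and fitted bidirectionally against DMSO. Cytotoxicity is checked by SRB staining of parallel cultures.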

Read-out in test [3]: Monokine induced gamma interferon (MIG), CXCL9 (gene 4283)
The experiment in a line: BSK_SAg_MIG: BioMAP Diversity Plus: SAg Assay for Monokine induced gamma interferon (MIG) Biomarker Activity (AID 2283092). The following applies: primary human HUVEC with PBMC; actives raise or lower the signal. In a few lines:
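Endothelial cells and PBMC were co-cultured, exposed to test chemicals, and sampled 24 h later. MIG was measured by ELISA, and responses were fitted in both directions relative to DMSO.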

Test [4] can be described thus: BSK_SAg_PBMCCytotoxicity: PBMC Cytotoxicity Assessment in the BioMAP Diversity Plus: SAg Assay (AID 2283093).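 Further: PBMC viability measured as Alamar Blue reduction fluorescence at 546/580 nm; fitted both ways against DMSO so a hit may be loss or gain of signal.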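 On AC50: PBMC superantigen activated with SEB plus TSST-1 one hour after compound addition.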 The following applies: primary human HUVEC with PBMC. In a few lines: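 Compound added to 75,000 PBMC/well for 1 h; SEB and TSST-1 then added at 20 ng/mL final each; 90 h incubation; Alamar Blue 6 h; read 546/580 nm ex/em. Activity fitted bidirectionally relative to DMSO baseline.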

Read-out in test [5]: Interleukin-8 (IL8), CXCL8 (gene 3576)
Description: BSK_SAg_IL8: BioMAP Diversity Plus: SAg Assay for Interleukin-8 (IL8) Biomarker Activity (AID 2283094). The note with it: primary human HUVEC with PBMC; actives raise or lower the signal. The gist of the method:
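Human umbilical vein endothelial cells co-cultured with PBMC, stimulated with superantigen; IL-8 measured by ELISA 24 h after chemical dosing. Bidirectional fitting versus DMSO; SRB staining in parallel cultures tracks cytotoxicity.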

Test [6] can be described thus: BSK_SAg_Proliferation: Cell Proliferation Assessment in the BioMAP Diversity Plus: SAg Assay (AID 2283095). The following applies: primary human HUVEC with PBMC. The gist of the method: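 Human umbilical vein endothelial cells co-cultured with PBMC; sulforhodamine B total-protein staining (0.1% SRB after 10% TCA fixation, absorbance 560 nm) at 96 h in sub-confluent culture. Fitted bidirectionally against DMSO.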

Test [7] in a line: BSK_SAg_SRB: Viability Assessment in the BioMAP Diversity Plus: SAg Assay (AID 2283096).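 Further: cells read one day after compound addition; hits may be either gain or loss of signal compared with DMSO.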 The note with it: primary human HUVEC with PBMC. In a few lines:
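Total protein by sulforhodamine B staining, 24 h after dosing, in HUVEC–PBMC co-culture; DMSO-referenced bidirectional fitting.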

Sequence of E-selectin (Homo sapiens) (P16581 whole entry, looked up): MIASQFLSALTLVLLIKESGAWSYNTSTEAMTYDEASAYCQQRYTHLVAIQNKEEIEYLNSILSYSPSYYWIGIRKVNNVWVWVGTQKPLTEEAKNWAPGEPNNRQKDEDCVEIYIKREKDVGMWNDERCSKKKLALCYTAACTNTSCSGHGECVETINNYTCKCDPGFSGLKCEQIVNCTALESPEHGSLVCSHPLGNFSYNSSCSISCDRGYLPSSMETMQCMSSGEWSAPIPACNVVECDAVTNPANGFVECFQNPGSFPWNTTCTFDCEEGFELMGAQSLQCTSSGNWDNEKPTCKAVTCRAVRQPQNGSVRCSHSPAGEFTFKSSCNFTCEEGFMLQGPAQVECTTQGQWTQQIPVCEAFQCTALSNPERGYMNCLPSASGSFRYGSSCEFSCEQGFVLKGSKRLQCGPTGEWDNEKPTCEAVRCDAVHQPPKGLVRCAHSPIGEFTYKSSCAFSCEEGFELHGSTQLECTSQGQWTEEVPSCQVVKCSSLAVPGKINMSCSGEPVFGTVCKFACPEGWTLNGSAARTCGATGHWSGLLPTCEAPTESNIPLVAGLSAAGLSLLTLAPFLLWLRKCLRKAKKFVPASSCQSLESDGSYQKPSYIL

In the case of `FC(F)(F)C(F)(C(F)(F)F)C(F)(F)C(F)(F)CC1CO1` (centres undefined), the outcome in test [1], in test [2], in test [3], in test [4], in test [5] and in test [6] was inactive. For the same molecule, the result in test [7] was inactive.

Consider `CCCCN(CCCC)N=O`, for which the result in test [1], in test [2], in test [3], in test [4], in test [5] and in test [6] was inactive. In addition, the result in test [7] was inactive.

In the case of `CC(O)C(F)(F)C(F)(F)F` (centres undefined), the result in test [1], in test [2], in test [3], in test [4], in test [5] and in test [6] was inactive. Besides, the result in test [7] was inactive.

Take `CCOP(=S)(OCC)SCSc1ccc(Cl)cc1`: the AC50 (as a rule, the concentration giving half of the maximal activity seen) in test [1] is 20 µM (active); in test [2] it was 20 µM (active); in test [4], 13 µM (active); in test [5] it was 20 µM (active); in test [6] it was 14.2 µM (active). The outcome in test [3] and in test [7] was inactive.

In the case of `Nc1cc2c3c(c1)C(c1ccccc1)=N[C@@H](NC(=O)c1cccnc1)C(=O)N3CC2`, the result in test [1], in test [3], in test [4], in test [5], in test [6] and in test [7] was inactive. For the same molecule, the AC50 in test [2] was 1.12 µM (active).

`c1ccc(OP(Oc2ccccc2)Oc2ccccc2)cc1`: the result in test [1], in test [2], in test [3], in test [4], in test [5] and in test [6] was inactive. Besides, the outcome in test [7] was inactive.

`COP(=O)(O)OC`: the result in test [1], in test [3], in test [4], in test [5], in test [6] and in test [7] was inactive. In test [2], the AC50 is 0.0643 µM (active).

With `CCOP(=S)(S)OCC`, the result in test [1], in test [2], in test [3], in test [4], in test [5] and in test [6] was inactive. Further, the outcome in test [7] was inactive.

Consider `CC(Cl)(Cl)C(=O)O`, for which the outcome in test [1], in test [2], in test [3], in test [4], in test [5] and in test [6] was inactive. The outcome in test [7] was inactive.

As for `C=CC(=O)OCC(F)(F)C(F)F`, the AC50 in test [1] is 34.3 µM (active) and 20.4 µM (active); in test [2] it was 30.4 µM (active) and 17.6 µM (active); in test [3] it was 53.5 µM (active) and 45.4 µM (active); in test [4], 15.1 µM (active); in test [5], 20.7 µM (active) and 9.88 µM (active); in test [6], 13.4 µM (active) and 6.25 µM (active). The outcome in test [4] and in test [7] was inactive.

Turning to `c1nc[nH]n1`, the result in test [1], in test [2], in test [3], in test [4], in test [5] and in test [6] was inactive. The outcome in test [7] was inactive.

Turning to `N#Cc1c(-c2ccc(Cl)cc2)[nH]c(C(F)(F)F)c1Br`, the AC50 in test [1] was 1.53 µM (active); in test [2], 0.267 µM (active); in test [3], 2.85 µM (active); in test [4], 5.4 µM (active); in test [5], 0.178 µM (active); in test [6] it was 1.86 µM (active). For the same molecule, the AC50 in test [7] was 4.34 µM (active).

As to `O=C(O)C(F)(F)C(F)(F)C(=O)O`, the outcome in test [1], in test [2], in test [3], in test [4], in test [5] and in test [6] was inactive. For the same molecule, the outcome in test [7] was inactive.

As to `CCCCC(CC)COP(=O)(Oc1ccccc1)Oc1ccccc1` (centres undefined), the result in test [1], in test [3] and in test [7] was inactive. Also, the AC50 in test [2] is 20 µM (active); in test [4], 20 µM (active); in test [5] it was 7.9 µM (active); in test [6] it was 20 µM (active).

Consider `CCOP(=S)(OCC)SCS(=O)(=O)CC`, for which the result in test [1], in test [2], in test [3], in test [4], in test [5] and in test [6] was inactive. Besides, in test [7], the outcome was inactive.

Regarding `COC(=O)C(F)(F)C(F)(F)OC(F)(C(F)(F)F)C(F)(F)OC(F)=C(F)F` (centres undefined), the result in test [1], in test [2], in test [3], in test [4], in test [5] and in test [6] was inactive. For the same molecule, the result in test [7] was inactive.

As to `O=C(O)C=CC(F)(C(F)(F)F)C(F)(F)F`, the result in test [1], in test [2], in test [3], in test [4], in test [5] and in test [6] was inactive. Moreover, the outcome in test [7] was inactive.

Take `O=c1ssc(Cl)c1Cl`: the half-maximal activity concentration (AC50) in test [1] was 5.35 µM (active); in test [2] it was 4.28 µM (active); in test [3], 9 µM (active); in test [4] it was 4.21 µM (active); in test [5], 8.19 µM (active); in test [6], 1.94 µM (active). Moreover, the AC50 in test [7] is 6.23 µM (active).

As for `OCC(F)(F)OC(F)(F)C(F)(F)OC(F)(F)C(F)(F)OC(F)(F)CO`, the AC50 is 10.3 µM (active) in test [1]; 38.3 µM (active) and 42.9 µM (active) in test [2]; 17.9 µM (active) in test [5]. Further, the outcome in test [1], in test [3], in test [4], in test [5], in test [6] and in test [7] was inactive.

On to `CCCCC(CC)COC(=O)c1c(Br)c(Br)c(Br)c(Br)c1C(=O)OCC(CC)CCCC` (centres undefined), for which the result in test [1], in test [2], in test [3], in test [4], in test [5] and in test [6] was inactive. The outcome in test [7] was inactive.

Regarding `CCOP(=S)(NC(C)C)Oc1ccccc1C(=O)OC(C)C` (centres undefined), the result in test [1], in test [2], in test [3], in test [4], in test [5] and in test [6] was inactive. For the same molecule, the result in test [7] was inactive.

`CCCCc1ccccc1`: the result in test [1], in test [2], in test [3], in test [4], in test [5] and in test [6] was inactive. Besides, the result in test [7] was inactive.

For the molecule `O=C(O)C(F)(OC(F)(F)C(F)(F)C(F)(F)F)C(F)(F)F` (centres undefined), the result in test [1], in test [2], in test [3], in test [4], in test [5] and in test [6] was inactive. Further, the outcome in test [7] was inactive. Moreover, the AC50 in test [5] was 9.29 µM (active).

On to `CC(C)(C)c1ccccc1OP(=O)(Oc1ccccc1)Oc1ccccc1`, for which the AC50 was 27.7 µM (active) in test [1]; 20 µM (active) in test [2]; 34.6 µM (active) in test [3]; 33.2 µM (active) in test [4]; 20 µM (active) in test [5]; 10.8 µM (active) in test [6]. Besides, the AC50 in test [7] is 30.7 µM (active).

As to `OCC(F)(F)OC(F)(F)C(F)(F)OC(F)(F)CO`, the result in test [1], in test [2], in test [3], in test [4], in test [5] and in test [6] was inactive. Also, the outcome in test [7] was inactive.
